# SARS PLP yeast: blocks SARS-CoV papain-like protease in a yeast assay; hit rate 0.19% among 330,000; Potency, µM (series often up to 32.9 µM), most hits filed as activators; AID 485353; S. cerevisiae expressing SARS-CoV PLpro, growth rescue; calls by dose curve; also: nearly all actives have a fitted effect of over 55% in size
# Shiga inhibitor: inhibitors of Shiga toxin in Vero cells. Vero cells, Shiga toxin protein synthesis inhibition reporter. inhibition, % at 38.7 µM. hit rate 9.2% among 290,000. AID 2315; in the data active = inhibition mostly above about 28%, no sharp cut-off; inactive = mostly below about 43%
# Pf growth 48h: inhibits P. falciparum growth in the first generation, 48 h; P. falciparum luciferase growth in erythrocytes, 48 h; AID 504832; hit rate 5.9% among 310,000; Potency, µM (highest dose often 28.7 µM), hits mostly inhibitors
#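 Read-out is firefly luciferase luminescence from an integrated reporter in P. falciparum, so falling signal marks reduced parasite growth. Infected erythrocytes were at 2% hematocrit and 0.1% parasitemia (final) in Albumax-supplemented RPMI 1640.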
# CHX counter: affects cycloheximide protein synthesis inhibition readout, counter-screen | hit rate 12% among 300,000 | AID 2314 | cell reporter, cycloheximide protein synthesis inhibition counterscreen | max response, %; in the data active = max response mostly above about 13%, no sharp cut-off; inactive = mostly below about 14%; also: read at 38.3 µM for the half of the compounds with a filed dose
# Pf growth 96h: P. falciparum growth inhibition at 96 hour, primary screen for plastid delayed-death inhibitors; AID 504834; hit rate 6.9% among 320,000; Potency, µM (doses to about 28.7 µM), usual class: inhibitors; P. falciparum luciferase reporter growth, 96 h
#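 Erythrocytes infected with luciferase-expressing P. falciparum were dispensed at 2% hematocrit and 0.05% parasitemia (final), then incubated with compounds 96 hours at 37 C in 5% CO2. Luminescence after detection reagent addition reported growth.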
# NS1 function inh: inhibitors of influenza NS1 protein function | AID 2326 | Potency, µM (series often up to 46.1 µM) | hit rate 0.4% among 270,000; calls by dose curve; also: actives are rising curves; nearly all actives have a fitted effect of over 50% in size
#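 Compounds were scored for reversing the slow growth caused by influenza A NS1 in S. cerevisiae, measured by optical density at 600 nm. Assay medium contained 2% galactose at pH 6.0; NS1-free yeast of the same strain were the positive control.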
# Hits are given with their value; . = inactive; ? = inconclusive; / = not tested or not shown; + = active, no number; [ ] = remark or other dose. In the library only some 21% were active in any assay of this set; here they are far more common. Unless noted, calls follow the shape of the dose curve; as a rule, active = well fitted inhibition curve with a large enough effect; inconclusive = small, poorly fitted or top-dose-only effect, or another doubt; inactive = no such curve, though single readings can be large or run the other way.
SMILES,SARS PLP yeast,Shiga inhibitor,Pf growth 48h,CHX counter,Pf growth 96h,NS1 function inh
Cc1nnc(NC(=O)c2ccccc2F)s1,.,36,.,17,.,.
Cc1ccc2c(c1)c1cccc3c1n2CCN3CCC(N)=O,.,190,.,34,?,.
COc1ccc2c(CC(=O)Nc3cccc(S(=O)(=O)N4CCOCC4)c3)coc2c1,.,.,?,.,2.33µM,.
O=C(NCCOc1ccc(Cl)cc1)c1ccc2ccccc2n1,.,.,.,9.3,.,.
CCOC(=O)c1cnc2c(OC)cccc2c1Oc1ccccc1,.,.,?,.,.,.
CC(=O)c1[nH]c(C)c(C(=O)N2CCCC(Nc3cccc(F)c3)C2)c1C (stereo not drawn),.,.,.,.,.,.
Cc1ccc(-n2ncc3ccccc3c2=O)cc1Cl,.,113.5,.,38.2,.,.
Nc1cc[n+](CC(=O)c2ccc3c(c2)OCCO3)cc1,.,.,4.7µM,.,?,.
CCNC(=S)NNC(=O)c1ccccc1Cl,.,.,.,.,.,.
COc1ccccc1C(=O)Nc1ccc(-c2nnc(SCC(=O)O)n2C)cc1,.,.,.,.,?,?
Cc1ccc(OCc2cc(C(=O)NCc3cn4ccccc4n3)no2)cc1C,.,37.3,.,20.2,?,.
O=C(CSc1nnc(NC(=O)c2ccco2)s1)Nc1cccc(F)c1,.,78,.,32,.,.
COc1ccc2c(c1)c(C(C)=O)c(C)n2CCc1ccc(OC)c(OC)c1,.,.,.,.,.,.
COc1cccc(C(=O)NCc2ccc3[nH]c(C)cc3c2)c1,.,.,?,.,.,/
CCOc1ccc(CN(C)C(=O)c2ccc(S(=O)(=O)N(C)c3ccccc3OC)cc2)cc1,.,/,13.1µM,/,?,/
COc1ccc(NC(=O)COc2ccc(/C=N/O)cc2OC)cc1,.,52,.,31,.,.
Cc1cccc2cc(CN(Cc3ccc(F)cc3)C(=O)N(C)C)c3nnnn3c12,.,.,.,.,.,.
CCOC(=O)c1cc(NC(=O)C2CCCO2)cc(C(=O)OCC)c1 (stereo not drawn),.,.,.,.,.[5.75 µM],.
CC(=O)c1ccc(COC(=O)c2cc3ccccc3oc2=O)cc1,.,.,.,24.9,13.1µM,.
CCN1CC=C2C(C#N)=C(N)C(C#N)(C#N)C(c3cc(Cl)ccc3Cl)C2C1 (stereo not drawn),.,.,8.28µM,.,.,.
O=C(NCCNC(=O)c1cccc(O)c1)c1cccc(O)c1,.,.,.,.,?,.
O=c1[nH]c(=O)n(Cc2ccccc2)c(O)c1C=NCCCn1ccnc1,.,.,.,.,.,.
CCc1ccc(NC2=CC(=O)C(=O)c3ccccc32)cc1,.,/,0.083µM,/,0.074µM,/
Clc1ccc(SCCCCN2CCNCC2)cc1,.,.,?,39,12µM,?
NC(=O)Nc1ccc2c(c1)OCCO2,.,103,/,52,.,.
SMILES,SARS PLP yeast,Shiga inhibitor,Pf growth 48h,CHX counter,Pf growth 96h,NS1 function inh
C/C(=N\Nc1ccccn1)c1ccc(C#N)cc1,.,43.5,.,24.7,.,/
CC(C)C(=O)c1cn(CC(=O)NCc2ccc3c(c2)OCO3)c2ccccc12,.,.,12µM,.,.,.
O=c1[nH]c(SCCN2CCOCC2)nc(O)c1-c1ccccc1,.,.,.,.,.,.
CCOc1cccc(-c2cc(C(=O)NN)[nH]n2)c1,.,.,.,.,?,.
O=C(O)COc1cccc2c1CCC=C2CCO/N=C(\c1ccccc1)c1cccnc1,/,.,/,.,/,/
COc1ccc(C(=O)NC(C(=O)NCc2ccccn2)C(C)C)cc1 (stereo not drawn),.,.,/,.,.,.
CCn1c(SCC(=O)N2CCOCC2)nc2c([nH]c3ccccc32)c1=O,.,.,?,.,13µM,.
CC(C)(C=O)C1=CC(=O)c2ccccc2C1=O,.,25,?,28,?,.
COC(=O)c1c[nH]n2c(=O)c(Cc3ccc(F)cc3Cl)c(C)nc12,.,.,.,.,1.5µM,.
COCCn1nnnc1CN(CCc1ccccc1)Cc1cc2ccc(C)cc2[nH]c1=O,.,.,?,.,10µM,.
CC(C)(C)c1ccc(C2=NC(=O)C(CC(=O)O)S2)cc1 (stereo not drawn),.,.,2.6µM,13,.,.
CCc1nc2ccc(N3CCN(C)CC3)cc2nc1CC,.,.,.,25,.,/
C=CCn1c(SCC(=O)c2ccc(Cl)cc2)nnc1-c1ccc2c(c1)OCO2,.,.,?,.,11.7µM,.
Cc1ccc(-c2noc(-c3cc(C(C)(C)C)nn3Cc3ccccc3)n2)cc1,.,.,.,.,.,.
CCNC(=S)N/N=C(\C)c1ccc2ccccc2c1,.,.,?,.,.,/
CC#CCN(Cc1ccco1)C(=O)c1ccc(OC2CCN(Cc3ccccn3)CC2)cc1,.,.,?,.,.,.
O=C1C=C(Nc2ccccc2)c2ccccc2C1=O,.,.,?,.,.,.
N#CCC(=N)N1CCN(c2ccccc2Cl)CC1,.,+,.,.,.,.
CCc1c(O)nc(SCC(=O)Nc2ccccc2OC)[nH]c1=O,.,.,.,.,.,?
CC(C)NC(=O)C(=O)Nc1cc2c3c(c1)C(C)C(=O)N3CCC2 (stereo not drawn),.,.,.,.,.,.
Cc1cc(N2CCN(C)CC2)nc2ccc(NC(=O)c3ccccc3F)cc12,.,72,.,37,9.3µM,/
O=C(CSc1ncccn1)c1ccccc1Br,.,35,.,26,.,.
Cc1cccc(C)c1NC(=O)c1ccc(N2CCCC2=O)cc1,.,/,.,/,.,/
CCCCNC(C(=O)Nc1cccc(S(=O)(=O)N2CCOCC2)c1)c1ccccc1 (stereo not drawn),.,.,.,.,?,/
COc1ccc(C2(NC(C)=O)CCN(Cc3cccnc3)CC2)cc1,.,.,.,.,.,.
SMILES,SARS PLP yeast,Shiga inhibitor,Pf growth 48h,CHX counter,Pf growth 96h,NS1 function inh
Cc1ccc(S(=O)(=O)N2CCN(c3ccc(C(=O)N4CCOCC4)cc3[N+](=O)[O-])CC2)cc1,.,.,.,.,10.4µM,.
Cc1[nH]c2ccccc2c1/C=N/NC(=O)c1cc(-c2ccccc2)n[nH]1,.,.,?,.,?,.
Cc1ccc(O)c(C(CC(=O)N2CCCC2)c2ccccc2)c1 (stereo not drawn),.,.,.,.,0.37µM,.
O=[N+]([O-])c1cccc(N=Cc2sc3ccccc3c2O)c1,.,86,.,38,.,.
CC1CCCCC1NC(=O)NC(=O)COC(=O)c1nccnc1N (stereo not drawn),.,/,/,/,/,/
O=C(c1nc(SCc2ccc([N+](=O)[O-])cc2)n2ccccc12)C(F)(F)F,.,.,.,.,.,.
Cc1ccc(C2(C)NC(=O)N(CC(=O)Nc3ccc4c(c3)CCC4)C2=O)cc1 (stereo not drawn),.,/,.,/,?,/
CCN(CC)S(=O)(=O)c1ccc(N2CCOCC2)c(NC(=O)c2[nH]c(C)c(C(C)=O)c2C)c1,.,/,/,/,/,/
COC(=O)c1ccc(CNC(=O)C(C)N=C2NS(=O)(=O)c3ccccc32)cc1 (stereo not drawn),.,/,?,/,.,/

# Screening data: PubChem, National Center for Advancing Translational Sciences (NCATS)
